Experimental data reported in PubChem BioAssay (Tox21).
A number with no mark means an inactive call. Results filed as inconclusive are left out. Where a call stands in place of a potency, no number is given. The source made the active and inactive calls. Unless noted, calls come from the whole dose curve; as a rule, active = well fitted curve in the direction sought with a large enough effect in the repeat runs; inconclusive = weak or mixed curves; inactive = no such curve, though single readings can be large; an effect the other way counts as inactive or inconclusive.

Assays:
[1] = qHTS RealTime-Glo MT Cell Viability Assay in HEK293 cells - 0 hour (AID 1224880); note: top concentration of the series differs between compounds; nearly all actives have a fitted effect of over 45% in size
Method in brief: (§1)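 Kinetic, non-lysing viability readout. Seed HEK293 (600/well) with reagent, incubate 5 h at 37 C/5% CO2, pin 23 nL compound in DMSO, incubate at 37 C, read luminescence at 0, 8, 16, 24, 32, 40 h.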

[2] = A CellTox Green Cytotoxicity Assay to monitor cytotoxicity in HEK293 cells - 32 hour (AID 1224881); note: nearly all actives have a fitted effect of over 40% in size
Method in brief: (§2)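 Real-time, in one plate: 600 HEK293 cells/well with dead-cell DNA dye, pinned compound after 5 h, 37 C incubation over 40 h; viable cells give no appreciable fluorescence.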

[3] = A CellTox Green Cytotoxicity Assay to monitor cytotoxicity in HepG2 cells - 0 hour (AID 1224882); note: nearly all actives have a fitted effect of over 35% in size
Method in brief: (§3)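 Cytotoxicity was tracked as dead-cell DNA fluorescence in HepG2 cells treated with test compounds at 37 C; each time-point value comes from one kinetic series spanning 0, 8, 16, 24, 32 and 40 h.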

[4] = A CellTox Green Cytotoxicity Assay to monitor cytotoxicity in HEK293 cells - 8 hour (AID 1224884); note: nearly all actives have a fitted effect of over 35% in size
Method in brief: as §2

[5] = qHTS RealTime-Glo MT Cell Viability Assay in HepG2 cells - 16 hour (AID 1224885); note: nearly all actives have a fitted effect of over 50% in size
Method in brief: (§4)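 Viability was tracked continuously by NanoLuc luminescence from prosubstrate reduced by living HepG2 cells, at successive time points over 40 h of compound exposure. Cells with reagent were preincubated 5 h at 37 °C before compound addition.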

[6] = qHTS RealTime-Glo MT Cell Viability Assay in HEK293 cells - 24 hour (AID 1224886); note: top concentration of the series differs between compounds; nearly all actives have a fitted effect of over 50% in size
Method in brief: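 Viability tracked continuously by luminescence as live cells reduce a prosubstrate for NanoLuc; HEK293 cells preincubated 5 h, compound-treated at 37 C, and read at 0, 8, 16, 24, 32 and 40 h.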

[7] = qHTS RealTime-Glo MT Cell Viability Assay in HEK293 cells - 8 hour (AID 1224887); note: nearly all actives have a fitted effect of over 50% in size; note: potency is the fitted concentration of half-maximal effect; for activity change, negative = cytotoxicity: top concentration of the series differs between compounds
Method in brief: as §1

[8] = A CellTox Green Cytotoxicity Assay to monitor cytotoxicity in HEK293 cells - 16 hour (AID 1224888); note: nearly all actives have a fitted effect of over 35% in size
Method in brief: as §2

[9] = qHTS assay to identify small molecule antagonists of the estrogen receptor alpha (ER-alpha) signaling pathway using the BG1 cell line in the presence of 0.1 nM 17-beta-estradiol - cell viability counter screen (AID 1259241); note: nearly all actives have a fitted effect of over 40% in size
Method in brief: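 Cells were plated and left 24 hr, compounds in DMSO were pinned in, 17beta-estradiol was added to 0.1 nM final, and after 22 hr CellTiter-Fluor reagent was added for 30 min before fluorescence was read.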

[10] = qHTS assay to identify small molecule antagonists of the androgen receptor (AR) signaling pathway using the MDA cell line in the presence of 0.5 nM R1881 - cell viability counter screen (AID 1259242); note: nearly all actives have a fitted effect of over 45% in size
Method in brief: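 Cells seeded at 3,000/well and allowed 5 hr at 37C, 0% CO2 before compound transfer and R1881 (0.5 nM final) addition; 16 hr later, live-cell protease fluorescence indicated cytotoxicity.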

[11] = qHTS assay to identify small molecule HDAC inhibitors (AID 1259364);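 note: wild-type HCT-116 cells with endogenous class I/II HDAC activity; top concentration of the series differs between compounds; nearly all actives have a fitted effect of over 45% in size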
Method in brief: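 HCT-116 wt cells, 1,500/well, overnight attach. Compounds (DMSO) 2 h, 37 °C. HDAC-Glo I/II, 30 min RT. Luminescence.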

[12] = qHTS assay to identify small molecule HDAC inhibitors - cell viability counter screen (AID 1259365); note: series mostly up to about 92 µM; nearly all actives have a fitted effect of over 50% in size
Method in brief: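 Counter screen in wild-type HCT-116 cells: compounds dissolved in DMSO are pin-transferred onto overnight-plated cells and left 2hr at 37C. ATP-based CellTiter-Glo luminescence then measures viable cells.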

[13] = qHTS assay to identify small molecule agonists of the sonic hedgehog signaling (Shh) pathway - cell viability counter screen (AID 1259366); note: nearly all actives have a fitted effect of over 50% in size
Method in brief: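 Cells are plated at 2,000 per well and left 4hr at 37C, 5% CO2 before compound addition. After 23hr of treatment, CellTiter-Fluor reagent is added for 1hr at 37C and fluorescence is measured.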

[14] = qHTS assay to identify small molecule antagonists of the sonic hedgehog signaling (Shh) pathway - cell viability counter screen (AID 1259367); note: nearly all actives have a fitted effect of over 55% in size
Method in brief: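 Viability was read by CellTiter-Fluor fluorescence in the same wells, reagent added 23 hr into compound treatment and incubated 1 hr at 37C. The 3T3 Gli1-Luc reporter cells (2,000/well) received conditioned medium after compound and ran 24 hr.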

[15] = qHTS RealTime-Glo MT Cell Viability Assay in HepG2 cells - 0 hour (AID 1224889); note: nearly all actives have a fitted effect of over 50% in size
Method in brief: as §4

[16] = qHTS assay to identify small molecule phospholipidosis (PLD) inducers (AID 1259344; active = well fitted curve in the direction sought with a large enough effect; an effect the other way counts as inactive or inconclusive)
Method in brief: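 Phospholipid accumulation was scored by imaging: fixed, Hoechst-counterstained HepG2 cells stained with LipidTOX Red after 24 h compound exposure at 37 C. Read-outs were pit count and pit intensity per well or per cell, with amiodarone and DMSO controls.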

[17] = A CellTox Green Cytotoxicity Assay to monitor cytotoxicity in HepG2 cells - 32 hour (AID 1224883); note: nearly all actives have a fitted effect of over 50% in size
Method in brief: as §3

[18] = A CellTox Green Cytotoxicity Assay to monitor cytotoxicity in HepG2 cells - 8 hour (AID 1224890); note: nearly all actives have a fitted effect of over 45% in size
Method in brief: as §3

[19] = target: Estrogen receptor (Homo sapiens) (UniProt P03372); assay: qHTS assay to identify small molecule antagonists of the estrogen receptor alpha (ER-alpha) signaling pathway using the BG1 cell line in the presence of 0.1 nM 17-beta-estradiol (AID 1259244); note: nearly all actives have a fitted effect of over 50% in size
Method in brief: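 Luciferase signal from VM7Luc4E2 ERE-reporter cells, co-dosed with test compound and 0.1 nM final 17beta-estradiol for 22 h, read with ONE-Glo.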

[20] = target: Androgen receptor (Homo sapiens) (UniProt P10275); assay: qHTS assay to identify small molecule antagonists of the androgen receptor (AR) signaling pathway using the MDA cell line in the presence of 0.5 nM R1881 (AID 1259243); note: nearly all actives have a fitted effect of over 50% in size
Method in brief: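 Luminescence from an AR/GR-responsive MMTV-luciferase construct in MDA-kb2 breast carcinoma cells, read 30 min after ONE-Glo, following 16 hr co-treatment with compounds and 0.5 nM R1881.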

Estrogen receptor (Homo sapiens), sequence (P03372 whole entry, looked up): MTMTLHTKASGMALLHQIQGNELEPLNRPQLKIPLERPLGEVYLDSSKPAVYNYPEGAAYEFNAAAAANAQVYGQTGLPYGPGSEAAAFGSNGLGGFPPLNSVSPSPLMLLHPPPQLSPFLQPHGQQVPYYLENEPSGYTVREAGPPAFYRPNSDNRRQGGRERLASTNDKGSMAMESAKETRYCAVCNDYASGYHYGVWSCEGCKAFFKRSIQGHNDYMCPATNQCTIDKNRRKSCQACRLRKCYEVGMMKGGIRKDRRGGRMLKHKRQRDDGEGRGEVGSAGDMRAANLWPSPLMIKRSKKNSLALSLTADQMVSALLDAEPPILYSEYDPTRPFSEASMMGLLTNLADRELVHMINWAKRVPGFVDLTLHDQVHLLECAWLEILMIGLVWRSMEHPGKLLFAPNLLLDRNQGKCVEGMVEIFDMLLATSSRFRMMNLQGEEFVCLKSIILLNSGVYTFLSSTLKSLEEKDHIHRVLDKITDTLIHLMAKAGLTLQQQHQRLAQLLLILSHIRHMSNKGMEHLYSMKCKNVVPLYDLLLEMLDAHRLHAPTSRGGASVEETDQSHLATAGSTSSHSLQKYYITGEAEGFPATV
Androgen receptor (Homo sapiens), sequence (P10275 whole entry, looked up): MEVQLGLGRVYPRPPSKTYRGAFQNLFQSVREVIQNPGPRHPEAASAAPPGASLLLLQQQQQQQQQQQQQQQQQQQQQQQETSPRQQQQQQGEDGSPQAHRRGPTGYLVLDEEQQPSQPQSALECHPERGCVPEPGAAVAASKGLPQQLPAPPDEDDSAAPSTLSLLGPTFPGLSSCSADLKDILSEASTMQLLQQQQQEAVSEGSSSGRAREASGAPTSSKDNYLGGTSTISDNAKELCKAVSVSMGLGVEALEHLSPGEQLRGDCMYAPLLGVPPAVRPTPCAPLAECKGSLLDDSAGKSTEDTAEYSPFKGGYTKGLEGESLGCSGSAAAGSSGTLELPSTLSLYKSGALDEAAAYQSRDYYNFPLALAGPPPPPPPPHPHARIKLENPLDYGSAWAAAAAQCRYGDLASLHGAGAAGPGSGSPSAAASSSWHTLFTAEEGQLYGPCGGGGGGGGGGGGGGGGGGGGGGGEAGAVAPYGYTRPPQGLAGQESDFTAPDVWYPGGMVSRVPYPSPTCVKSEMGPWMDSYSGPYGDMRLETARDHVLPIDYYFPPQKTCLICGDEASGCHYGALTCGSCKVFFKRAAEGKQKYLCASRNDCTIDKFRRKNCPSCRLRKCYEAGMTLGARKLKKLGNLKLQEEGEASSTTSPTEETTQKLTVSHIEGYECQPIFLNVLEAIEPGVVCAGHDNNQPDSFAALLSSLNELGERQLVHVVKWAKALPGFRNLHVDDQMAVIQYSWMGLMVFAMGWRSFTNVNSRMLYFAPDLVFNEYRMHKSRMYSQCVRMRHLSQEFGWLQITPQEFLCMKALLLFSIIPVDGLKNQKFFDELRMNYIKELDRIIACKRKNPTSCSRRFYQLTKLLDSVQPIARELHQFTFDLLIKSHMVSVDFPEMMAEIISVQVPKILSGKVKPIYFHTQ

C/C(=N\O)[C@@H](C)NCC(C)(C)CN[C@H](C)/C(C)=N/O
outcome [1]: inactive
Potency [2]: inactive
Potency [3]: inactive
Potency [4]: inactive
outcome [5]: inactive
Potency [6]: inactive
Potency [7]: inactive
Potency [8]: inactive
Potency [9]: inactive
outcome [10]: inactive
Potency [11]: inactive
outcome [12]: inactive
Potency [13]: inactive
Potency [14]: inactive

CCCCCCCCCCCCCCCCOP(=O)([O-])OCC[N+](C)(C)C
outcome [1]: inactive
Potency [2]: inactive
Potency [3]: inactive
Potency [4]: inactive
outcome [5]: inactive
Potency [6]: inactive
Potency [7]: inactive
Potency [8]: inactive
Potency [15]: inactive
Potency [9]: inactive
outcome [10]: inactive
outcome [16]: inactive
Potency [11]: inactive
outcome [12]: inactive
Potency [13]: inactive
Potency [14]: inactive

CC(=O)N[C@@H](CC(C)C)C(=O)O
outcome [1]: inactive
Potency [2]: inactive
Potency [17]: inactive
Potency [4]: inactive
outcome [5]: inactive
Potency [6]: inactive
Potency [7]: inactive
Potency [8]: inactive
Potency [15]: inactive
Potency [18]: inactive
Potency [9]: inactive
outcome [10]: inactive
Potency [19]: inactive
outcome [16]: inactive
Potency [11]: inactive
outcome [12]: inactive
Potency [13]: inactive
Potency [14]: inactive

COC(=O)C(C)O (stereo not given)
outcome [1]: inactive
Potency [2]: inactive
Potency [17]: inactive
Potency [4]: inactive
outcome [5]: inactive
Potency [6]: inactive
Potency [7]: inactive
Potency [8]: inactive
Potency [15]: inactive
Potency [9]: inactive
outcome [10]: inactive
Potency [20]: inactive
Potency [19]: inactive
outcome [12]: inactive
Potency [13]: inactive
Potency [14]: inactive

CCCCCCCCOC(=O)CCCCCCCCC(=O)OCCCCCCCC
outcome [1]: inactive
Potency [2]: inactive
Potency [3]: inactive
Potency [4]: inactive
outcome [5]: inactive
Potency [6]: inactive
Potency [7]: inactive
Potency [8]: inactive
Potency [15]: inactive
Potency [9]: inactive
outcome [10]: inactive
Potency [19]: inactive
Potency [11]: inactive
outcome [12]: inactive
Potency [13]: inactive
Potency [14]: inactive

Cc1cc(NS(=O)(=O)c2ccc(N)cc2)nc(C)n1
outcome [1]: inactive
Potency [2]: inactive
Potency [3]: inactive
Potency [4]: inactive
outcome [5]: inactive
Potency [6]: inactive
Potency [7]: inactive
Potency [8]: inactive
Potency [18]: inactive
Potency [9]: inactive
outcome [10]: inactive
Potency [19]: inactive
outcome [16]: inactive
outcome [12]: inactive
Potency [13]: inactive
Potency [14]: inactive

NNS(=O)(=O)c1ccc(Oc2ccc(S(=O)(=O)NN)cc2)cc1
outcome [1]: inactive
Potency [2]: inactive
Potency [17]: inactive
Potency [4]: inactive
outcome [5]: inactive
Potency [6]: inactive
Potency [7]: inactive
Potency [8]: inactive
Potency [15]: inactive
Potency [18]: inactive
Potency [9]: inactive
outcome [10]: inactive
Potency [19]: inactive
Potency [11]: inactive
outcome [12]: inactive
Potency [13]: inactive
Potency [14]: inactive

CCN(CC)CCOc1ccc(Cc2ccccc2)cc1
outcome [1]: inactive
Potency [2]: inactive
Potency [3]: inactive
Potency [4]: inactive
outcome [5]: inactive
Potency [7]: inactive
Potency [8]: inactive
Potency [15]: inactive
Potency [18]: inactive
Potency [9]: inactive
outcome [10]: inactive
Potency [19]: inactive
outcome [16]: inactive
Potency [11]: inactive
outcome [12]: inactive
Potency [13]: inactive
Potency [14]: inactive

CCC/C=C/CO
outcome [1]: inactive
Potency [2]: inactive
Potency [17]: inactive
Potency [4]: inactive
outcome [5]: inactive
Potency [6]: inactive
Potency [7]: inactive
Potency [8]: inactive
Potency [15]: inactive
Potency [18]: inactive
Potency [9]: inactive
outcome [10]: inactive
Potency [19]: inactive
Potency [11]: inactive
outcome [12]: inactive
Potency [13]: inactive
Potency [14]: inactive

C[C@@H]1CN(c2c(F)c(F)c3c(=O)c(C(=O)O)cn(C4CC4)c3c2F)C[C@H](C)N1
activity change, negative = cytotoxicity [1]: 0.0765% [at 15.8 µM]
cytotoxicity increase [2]: -0.134% [at 15.8 µM]
cytotoxicity [3]: -1.92% [at 15.8 µM]
cytotoxicity increase [4]: -0.256% [at 15.8 µM]
activity change, negative = cytotoxic [5]: -2.02% [at 15.8 µM]
activity change, negative = cytotoxicity [6]: 9.9% [at 15.8 µM]
activity change, negative = cytotoxicity [7]: 0.326% [at 15.8 µM]
activity change [8]: 1.09% [at 15.8 µM, active compounds read high]
cytotoxicity increase [18]: -9.96% [at 15.8 µM]
activity change, negative = cytotoxicity [9]: 13.3% [at 19 µM]
viability change, negative = cytotoxic [10]: 2.13% [at 19 µM]
Potency [20]: inactive
activity change, negative = inhibition [19]: 0.469% [at 19 µM]
outcome [16]: inactive
activity change, negative = inhibition [11]: -5.53% [at 19 µM]
activity change, negative = cytotoxicity [12]: -3.08% [at 19 µM]
viability change, negative = cytotoxic [13]: 6.74% [at 19 µM]
viability change, negative = cytotoxic [14]: -0.257% [at 19 µM]

O=C(O)[C@@H](O)[C@H](O)[C@H](O)[C@@H](O)C(=O)O
outcome [1]: inactive
Potency [2]: inactive
Potency [17]: inactive
Potency [4]: inactive
outcome [5]: inactive
Potency [6]: inactive
Potency [7]: inactive
Potency [8]: inactive
Potency [15]: inactive
Potency [18]: inactive
Potency [9]: inactive
outcome [10]: inactive
outcome [16]: inactive
Potency [11]: inactive
outcome [12]: inactive
Potency [13]: inactive
Potency [14]: inactive

Cc1c(-c2ccccc2)oc2c(C(=O)OCCN3CCCCC3)cccc2c1=O
outcome [1]: inactive
Potency [2]: inactive
Potency [3]: inactive
Potency [4]: inactive
outcome [5]: inactive
Potency [7]: 19 µM (active)
Potency [8]: inactive
Potency [18]: inactive
Potency [9]: inactive
outcome [10]: inactive
Potency [19]: inactive
outcome [16]: inactive
Potency [11]: inactive
outcome [12]: inactive
Potency [13]: inactive
Potency [14]: inactive

CC(C)S
outcome [1]: inactive
Potency [2]: inactive
Potency [17]: inactive
Potency [4]: inactive
outcome [5]: inactive
Potency [6]: inactive
Potency [7]: inactive
Potency [8]: inactive
Potency [15]: inactive
Potency [18]: inactive
Potency [9]: inactive
outcome [10]: inactive
Potency [19]: inactive
Potency [11]: inactive
outcome [12]: inactive
Potency [13]: inactive
Potency [14]: inactive

CC(C)O
outcome [1]: inactive
Potency [2]: inactive
Potency [17]: inactive
Potency [4]: inactive
outcome [5]: inactive
Potency [6]: inactive
Potency [7]: inactive
Potency [8]: inactive
Potency [15]: inactive
Potency [18]: inactive
Potency [9]: inactive
outcome [10]: inactive
outcome [16]: inactive
Potency [11]: inactive
outcome [12]: inactive

CCC(=O)O[C@]1(C(=O)SCF)[C@H](C)C[C@H]2[C@@H]3C[C@H](F)C4=CC(=O)C=C[C@]4(C)[C@@]3(F)[C@@H](O)C[C@@]21C
outcome [1]: inactive
Potency [2]: inactive
Potency [17]: inactive
Potency [4]: inactive
outcome [5]: inactive
Potency [6]: inactive
Potency [7]: inactive
Potency [8]: inactive
Potency [15]: inactive
Potency [18]: inactive
Potency [9]: inactive
outcome [10]: inactive
Potency [19]: inactive
outcome [16]: inactive
Potency [11]: inactive
outcome [12]: inactive
Potency [13]: inactive
Potency [14]: inactive

O=C1N(c2ccccc2)c2ccccc2C1(Cc1ccncc1)Cc1ccncc1
outcome [1]: inactive
Potency [2]: inactive
Potency [3]: inactive
Potency [4]: inactive
outcome [5]: inactive
Potency [6]: inactive
Potency [7]: inactive
Potency [8]: inactive
Potency [15]: inactive
Potency [9]: inactive
outcome [10]: inactive
Potency [19]: inactive
outcome [16]: inactive
Potency [11]: inactive
outcome [12]: inactive
Potency [13]: inactive
Potency [14]: inactive
